The values that follow come from the supplement of paper PMC10849652.

Test in all cases: log2 fold change, soluble protein after heating vs DMSO (PISA); higher = thermal stabilisation; K562 lysate, 10 uM; active = over 0.2 and 3.5 SD of the protein, either way, in both replicates (recomputed)
Compound in test [1]: NCC(=O)Nc1ccc(-n2nc(C(F)(F)F)cc2-c2ccc3c(ccc4ccccc43)c2)cc1
The essentials:
(§1)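 Log-two fold change in thermal stability relative to solvent controls is reported from duplicates. For each sample, crude K562 extract from dounce-homogenised pellets in PBS pH 7.4 with 1 mM MgCl2, at 1 mg/mL protein, was treated with 10 μM compound for 30 min. Aliquots heated for 3 min across 48°C-58°C were pooled, brought to 0.5% NP-40 at 4°C and cleared at 21,000xg for 90 min. The supernatant was quantified by TMTpro 16plex LC-MS/MS with channel sums equalised.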

Compound in the next test: O=C(CCCCCCC(=O)Nc1ccccc1)NO [vorinostat]
The essentials: as §1

Compound in the next test: O=C(O)c1ccc2c(c1)nc(Nc1cccc(Cl)c1)c1ccncc12 [silmitasertib]
The essentials: as §1

Compound in test [2]: O=C1NC(=O)C(c2cnc3ccccn23)=C1c1cn2c3c(cc(F)cc13)CN(C(=O)N1CCCCC1)CC2
The essentials: as §1

Compound in a further test: c1cn2cc(-c3ccc4cn[nH]c4c3)nc(Nc3ccc(N4CCOCC4)cc3)c2n1 [entospletinib]
An outline of the steps:
as §1

Targets with a hit are over-represented here; the source holds about 8,800 in all. About 0.5% of all pairs of compound and target were hits. A number with no mark means an inactive call.

Chain of UniProt O15379 (O15379 whole entry, looked up): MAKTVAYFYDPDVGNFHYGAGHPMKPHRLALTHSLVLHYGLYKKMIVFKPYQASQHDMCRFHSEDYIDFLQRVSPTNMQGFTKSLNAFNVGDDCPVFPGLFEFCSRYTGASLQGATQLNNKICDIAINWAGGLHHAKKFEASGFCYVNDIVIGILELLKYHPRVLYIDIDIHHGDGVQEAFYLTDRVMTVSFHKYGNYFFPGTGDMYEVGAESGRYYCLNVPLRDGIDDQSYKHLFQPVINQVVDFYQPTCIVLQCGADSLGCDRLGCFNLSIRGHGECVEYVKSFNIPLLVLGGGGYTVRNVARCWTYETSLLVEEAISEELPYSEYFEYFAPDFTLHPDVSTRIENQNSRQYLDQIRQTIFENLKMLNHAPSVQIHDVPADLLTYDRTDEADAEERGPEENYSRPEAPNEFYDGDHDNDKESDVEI
Chain of UniProt Q7Z4H7 (Q7Z4H7 whole entry, looked up): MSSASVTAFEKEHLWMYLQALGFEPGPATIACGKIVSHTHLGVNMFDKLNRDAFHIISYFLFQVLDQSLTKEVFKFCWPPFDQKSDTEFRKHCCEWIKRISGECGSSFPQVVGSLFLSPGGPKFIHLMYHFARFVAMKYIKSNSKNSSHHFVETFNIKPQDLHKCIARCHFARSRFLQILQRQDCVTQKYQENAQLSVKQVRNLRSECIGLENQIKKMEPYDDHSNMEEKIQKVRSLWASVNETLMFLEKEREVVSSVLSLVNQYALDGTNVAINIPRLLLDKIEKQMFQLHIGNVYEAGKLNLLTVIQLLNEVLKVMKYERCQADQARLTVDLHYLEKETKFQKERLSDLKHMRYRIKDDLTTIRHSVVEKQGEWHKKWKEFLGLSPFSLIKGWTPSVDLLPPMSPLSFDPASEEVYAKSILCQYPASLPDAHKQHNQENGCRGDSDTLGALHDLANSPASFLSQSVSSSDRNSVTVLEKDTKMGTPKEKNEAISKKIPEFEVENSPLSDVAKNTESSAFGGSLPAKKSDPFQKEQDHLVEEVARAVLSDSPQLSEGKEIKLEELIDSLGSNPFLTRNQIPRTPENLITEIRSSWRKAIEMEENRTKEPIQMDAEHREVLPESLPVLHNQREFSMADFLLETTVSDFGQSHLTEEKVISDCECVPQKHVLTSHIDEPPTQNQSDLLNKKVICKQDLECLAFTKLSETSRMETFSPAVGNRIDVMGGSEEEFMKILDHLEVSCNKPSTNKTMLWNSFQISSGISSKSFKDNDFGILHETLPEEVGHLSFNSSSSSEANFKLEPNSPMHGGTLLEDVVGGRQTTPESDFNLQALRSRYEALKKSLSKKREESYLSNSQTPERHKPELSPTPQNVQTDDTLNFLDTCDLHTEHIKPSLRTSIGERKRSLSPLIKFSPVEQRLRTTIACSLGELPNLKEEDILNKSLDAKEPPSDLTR
Chain of UniProt P09429 (P09429 whole entry, looked up): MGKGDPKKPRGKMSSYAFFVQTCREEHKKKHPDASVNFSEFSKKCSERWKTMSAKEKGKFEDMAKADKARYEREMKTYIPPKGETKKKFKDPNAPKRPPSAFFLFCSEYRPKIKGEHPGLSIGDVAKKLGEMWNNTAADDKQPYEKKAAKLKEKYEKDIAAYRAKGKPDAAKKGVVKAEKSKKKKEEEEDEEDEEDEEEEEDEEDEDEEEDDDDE
Chain of UniProt Q7Z5Y7 (Q7Z5Y7 whole entry, looked up): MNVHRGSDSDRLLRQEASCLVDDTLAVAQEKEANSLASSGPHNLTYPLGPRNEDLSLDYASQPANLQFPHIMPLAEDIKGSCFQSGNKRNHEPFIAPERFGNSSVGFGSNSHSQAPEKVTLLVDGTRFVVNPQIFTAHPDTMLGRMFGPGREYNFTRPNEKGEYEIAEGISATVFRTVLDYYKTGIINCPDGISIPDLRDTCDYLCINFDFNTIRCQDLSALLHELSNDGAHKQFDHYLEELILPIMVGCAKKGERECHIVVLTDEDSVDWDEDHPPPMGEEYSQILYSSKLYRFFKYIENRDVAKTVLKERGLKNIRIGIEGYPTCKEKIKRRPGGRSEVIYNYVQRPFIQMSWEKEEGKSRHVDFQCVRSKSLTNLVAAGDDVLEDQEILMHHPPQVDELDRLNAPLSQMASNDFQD
Chain of UniProt Q9NVX0 (Q9NVX0 whole entry, looked up): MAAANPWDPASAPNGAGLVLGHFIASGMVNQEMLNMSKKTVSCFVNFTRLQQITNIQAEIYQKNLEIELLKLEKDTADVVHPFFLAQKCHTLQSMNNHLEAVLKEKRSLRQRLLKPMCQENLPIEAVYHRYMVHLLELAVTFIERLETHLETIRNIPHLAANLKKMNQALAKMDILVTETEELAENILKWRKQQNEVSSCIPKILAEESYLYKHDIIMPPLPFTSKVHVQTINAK
Chain of UniProt P82970 (P82970 whole entry, looked up): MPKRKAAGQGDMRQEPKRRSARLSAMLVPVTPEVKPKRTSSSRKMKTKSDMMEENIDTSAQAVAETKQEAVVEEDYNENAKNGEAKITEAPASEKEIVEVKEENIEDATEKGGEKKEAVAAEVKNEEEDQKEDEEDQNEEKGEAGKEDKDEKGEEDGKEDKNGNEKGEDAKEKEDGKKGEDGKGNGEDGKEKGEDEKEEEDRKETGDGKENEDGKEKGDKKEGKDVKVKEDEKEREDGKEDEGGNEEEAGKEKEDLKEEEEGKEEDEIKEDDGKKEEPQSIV
Chain of UniProt Q0VDF9 (Q0VDF9 whole entry, looked up): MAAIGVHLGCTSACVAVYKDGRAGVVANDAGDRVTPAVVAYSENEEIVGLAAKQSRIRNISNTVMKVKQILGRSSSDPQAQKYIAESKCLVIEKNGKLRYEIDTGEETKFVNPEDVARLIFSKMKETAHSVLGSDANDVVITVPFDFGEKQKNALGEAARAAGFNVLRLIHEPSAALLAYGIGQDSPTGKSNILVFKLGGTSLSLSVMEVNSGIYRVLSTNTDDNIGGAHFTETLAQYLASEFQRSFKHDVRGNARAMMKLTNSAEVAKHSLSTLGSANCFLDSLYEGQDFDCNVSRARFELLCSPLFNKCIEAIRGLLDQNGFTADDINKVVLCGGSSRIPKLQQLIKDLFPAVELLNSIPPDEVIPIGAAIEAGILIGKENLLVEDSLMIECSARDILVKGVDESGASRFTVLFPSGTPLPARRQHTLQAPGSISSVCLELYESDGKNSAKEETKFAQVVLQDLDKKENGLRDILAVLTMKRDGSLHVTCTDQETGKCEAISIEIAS
Chain of UniProt P40939 (P40939 whole entry, looked up): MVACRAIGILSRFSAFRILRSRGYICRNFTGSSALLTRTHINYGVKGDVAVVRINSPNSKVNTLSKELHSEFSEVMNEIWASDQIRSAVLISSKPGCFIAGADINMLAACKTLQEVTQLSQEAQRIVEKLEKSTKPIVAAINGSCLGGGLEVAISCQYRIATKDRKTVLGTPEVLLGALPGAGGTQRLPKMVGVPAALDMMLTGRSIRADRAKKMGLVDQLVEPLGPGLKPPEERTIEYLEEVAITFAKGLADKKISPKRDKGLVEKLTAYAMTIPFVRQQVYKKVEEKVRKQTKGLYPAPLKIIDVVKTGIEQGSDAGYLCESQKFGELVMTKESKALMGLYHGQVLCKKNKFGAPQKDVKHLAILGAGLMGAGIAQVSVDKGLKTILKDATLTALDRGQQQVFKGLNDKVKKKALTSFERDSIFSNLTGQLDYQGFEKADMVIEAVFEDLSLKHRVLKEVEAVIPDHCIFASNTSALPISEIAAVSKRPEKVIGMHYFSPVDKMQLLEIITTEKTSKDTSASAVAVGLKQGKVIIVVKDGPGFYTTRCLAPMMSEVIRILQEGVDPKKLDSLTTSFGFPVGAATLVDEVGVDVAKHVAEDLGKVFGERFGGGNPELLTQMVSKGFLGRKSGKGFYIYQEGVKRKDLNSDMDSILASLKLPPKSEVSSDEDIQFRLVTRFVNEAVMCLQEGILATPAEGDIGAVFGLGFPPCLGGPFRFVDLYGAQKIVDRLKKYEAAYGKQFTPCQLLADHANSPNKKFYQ

In the case of HAUS6 (UniProt Q7Z4H7), the log2 fold change in test [1] was -0.057; with vorinostat, -0.3 (active); with silmitasertib it was 0.014; in test [2], 0.007; in the test with entospletinib it was 0.015.
In the case of KCTD20 (UniProt Q7Z5Y7), the log2 fold change in test [1] was -0.137; in the test with vorinostat, -0.323 (active); with silmitasertib, 0.035; in test [2], 0.053; with entospletinib it was 0.091.
On the same counts, the results for HMGB1 (UniProt P09429) are -0.024, 0.083, 0.017, 0.098 and -0.014.
Regarding HSPA14 (UniProt Q0VDF9), the log2 fold change in test [1] was -0.022; with vorinostat, -0.226 (active); with silmitasertib it was 0.035; in test [2], -0.007; with entospletinib, -0.009.
On the same counts, the results for HIST2H2AA3 (UniProt Q6FI13) are -0.056, 0.12, -0.073, 0.068 and -0.106.
For HADHA (UniProt P40939) the same measures were 0.052, -0.159, -0.026, 0.302 and 0.027.
Turning to HDAC3 (UniProt O15379), the log2 fold change in test [1] was -0.016; with vorinostat, -0.264 (active); with silmitasertib, -0.027; in test [2], -0.008; with entospletinib, 0.
In the case of HMGN5 (UniProt P82970), the log2 fold change is -0.014 in test [1]; 0.14 with vorinostat; 0.002 with silmitasertib; -0.005 in test [2]; 0.002 with entospletinib.
With HAUS2 (UniProt Q9NVX0), the log2 fold change in test [1] was -0.052; in the test with vorinostat, -0.514 (active); in the test with silmitasertib, -0.037; in test [2], 0.039; with entospletinib, -0.029.
